Data from PubChem BioAssay (EPA / NIEHS).
Results filed as inconclusive are left out. Calls of active or inactive are those of the source. How the source made its calls, unless noted: active means hit-call score of the fitted dose curve at least 0.9, where 1 is the maximum; inactive means score below 0.9.

Tests used:
DIO1 (gene 1733) = test: CCTE_GLTED_hDIO1: CCTE's human Deiodinase 1 (DIO1) Inhibition Assay, Great Lakes Toxicology and Ecology Division (GLTED) Lab (AID 2283987; active means hit-call score of the fitted dose curve at least 0.9, where 1 is the maximum;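 further: isolated human DIO1 enzyme in a cell-free setup rather than cells; enzyme activity read as free iodide liberated from substrate via Sandell-Kolthoff colorimetry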)
Summary of the method: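 Cell-free hDIO1 assay, triplicate plates. Absorbance of the Sandell-Kolthoff reaction reports enzyme-liberated iodide; iodinated chemicals or nitrite, iron and thiocyanate may interfere.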

[1] = CCTE_Simmons_MITO_basal_resp_rate: CCTE's HepG2 Seahorse XF Respirometric Screening Assay at Basal Respiratory State, Simmons Lab (AID 2284001); conditions: actives raise or lower the signal
Summary of the method: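 Readout is oxygen consumption rate after test compound injection, measured by Seahorse XF in HepG2 cells. Seven concentrations from 125 nM up to 100 uM final are tested, and activity in either direction is fitted against DMSO.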

[2] = CCTE_Simmons_MITO_inhib_resp_rate: CCTE's HepG2 Seahorse XF Respirometric Screening Assay at Inhibited Respiratory State [full ETC block], Simmons Lab (AID 2284006); conditions: actives raise or lower the signal
Summary of the method: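 This endpoint is the respiration rate remaining after rotenone/antimycin A block, in HepG2 cells on a Seahorse XF96. Chemicals spanned 125 nM–100 uM final, in three biological replicates. OCR was read every 6 minutes for 72 minutes and compared with DMSO vehicle.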

[3] = CCTE_Simmons_MITO_viability: CellTiter-Glo Viability Assessment for CCTE's HepG2 Seahorse XF Respirometric Screening Assay [post-hoc], Simmons Lab (AID 2284007; active means hit-call score of the fitted dose curve at least 0.9, where 1 is the maximum;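 on AC50: cells exposed to chemical for 90 min before the ATP read; actives lower ATP signal relative to DMSO baseline meaning reduced viability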)
Summary of the method: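 Luciferase-coupled ATP read-out after the Seahorse run: HepG2 cells treated 90 minutes with test chemical, 7-point series of 125 nM–100 uM final, in triplicate biological runs. Vehicle DMSO; dichlone as positive control over 8 concentrations.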

[4] = CCTE_Harrill_HTTr_Viability_MCF7: CCTE's 6-hour Cell Viability Assessment for the High-Throughput Transcriptomics (HTTr) Platform, in MCF-7 cells cultured in DMEM + 10% fetal bovine serum, Harrill Lab (AID 2284010)
Summary of the method: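 Propidium iodide exclusion, imaged by high-content analysis, gauged viability after a six-hour exposure across eight concentrations. Cells were MCF-7 grown in DMEM with 10% fetal bovine serum; fits run in both directions against DMSO.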

[5] = CCTE_Harrill_HTTr_Apoptosis_MCF7: CCTE's 6-hour Apoptosis Assessment for the High-Throughput Transcriptomics (HTTr) Platform, in MCF-7 cells cultured in DMEM + 10% fetal bovine serum, Harrill Lab (AID 2284011)
Summary of the method: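 Cells are dosed with test chemicals at eight concentrations and imaged 6 hours later for caspase-3/7 activity using a green fluorogenic detection reagent. Activity is fitted in both directions against DMSO controls.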

[6] = CCTE_Harrill_HTTr_CellCount_MCF7: CCTE's Cell Proliferation Assessment for the High-Throughput Transcriptomics (HTTr) Platform, Harrill Lab (AID 2284012; active means hit-call score of the fitted dose curve at least 0.9, where 1 is the maximum;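 further: cells exposed to compound for six hours; intended direction is loss of nuclei count meaning fewer cells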)
Summary of the method: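 Cell count from high-content imaging of Hoechst-labeled nuclei serves as viability/growth readout. Chemicals were applied to MCF-7 cells in eight concentrations for six hours, with fitting in both directions relative to DMSO.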

[7] = CCTE_Shafer_MEA_acute_spike_number: CCTE's Neural Acute Assay for Total Number of Spikes, Shafer Lab (AID 2284008);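 on AC50: curve fitted for decrease in spike count so AC50 reflects inhibitors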
Summary of the method: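 Cortical neurons from rat, matured to DIV 13 or 15 on microelectrode arrays, are recorded at 37 C before and during 40-min exposure to 0.03-40 uM compound. Wells need >/= 10 active electrodes.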

[8] = CCTE_Shafer_MEA_acute_firing_rate_mean: CCTE's Neural Acute Assay for Mean Firing Rate, Shafer Lab (AID 2284009);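 further: analyzed for loss of signal so actives lower firing rate relative to DMSO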
Summary of the method: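 Spontaneous spiking of primary rat cortical networks, DIV 13/15, 37 C. Compound 0.03-40 uM, n ≥3 wells; 40 min baseline vs 40 min treated. Endpoint fitted in loss-of-signal direction against DMSO.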

[9] = CCTE_Shafer_MEA_acute_burst_number: CCTE's Neural Acute Assay for Single-Electrode Bursts, Shafer Lab (AID 2284013)
Summary of the method: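 Burst totals were derived with adaptive spike detection (8x rms threshold) on filtered signals from rat cortical cultures; change relative to pre-treatment baseline after 40-min compound exposure (0.03-40 uM) was fitted in the negative direction against DMSO.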

[10] = CCTE_Shafer_MEA_acute_burst_duration_mean: CCTE's Neural Acute Assay for Mean Burst Duration, Shafer Lab (AID 2284014);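 further: hits are decreases in mean burst duration relative to DMSO controls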
Summary of the method: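 Acute exposure of mature rat cortical networks (DIV 13 or 15) grown on microelectrode arrays to 0.03-40 uM compound. Mean burst duration compared with the 40-min pre-dose baseline over a 40-min post-dose recording at 37 C.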

[11] = CCTE_Harrill_HTTr_Apoptosis_DMEM_6hr: (Pilot) CCTE's 6-hour Apoptosis Assessment for the High-Throughput Transcriptomics (HTTr) Platform, in MCF-7 cells cultured in DMEM + 10% fetal bovine serum, Harrill Lab (AID 2283981)
Summary of the method: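 MCF-7 cells grown in DMEM + 10% FBS were exposed for 6 hours to an eight-point dilution series. CellEvent Caspase 3/7 Green signal was imaged; activity fitted bidirectionally against DMSO.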

[12] = CCTE_Harrill_HTTr_Apoptosis_DMEM_12hr: (Pilot) CCTE's 12-hour Apoptosis Assessment for the High-Throughput Transcriptomics (HTTr) Platform, in MCF-7 cells cultured in DMEM + 10% fetal bovine serum, Harrill Lab (AID 2283982)
Summary of the method: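 Caspase-3/7 activity was measured by high-content imaging (CellEvent Caspase 3/7 Green) after a 12-hour exposure of MCF-7 cells grown in DMEM with 10% FBS. Eight-point concentration series, fitted bidirectionally against vehicle.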

[13] = CCTE_Harrill_HTTr_Apoptosis_DMEM_24hr: (Pilot) CCTE's 24-hour Apoptosis Assessment for the High-Throughput Transcriptomics (HTTr) Platform, in MCF-7 cells cultured in DMEM + 10% fetal bovine serum, Harrill Lab (AID 2283983)
Summary of the method: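 Caspase-3/7 activity read by high-content imaging (CellEvent Green reagent) 24 h after dosing. MCF-7 cells grown in DMEM with 10% FBS received an eight-point concentration series; fits were bidirectional versus DMSO.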

[14] = CCTE_Harrill_HTTr_Apoptosis_PRF_DMEM_6hr: (Pilot) CCTE's 6-hour Apoptosis Assessment for the High-Throughput Transcriptomics (HTTr) Platform, in MCF-7 cells cultured phenol red-free DMEM + 10% charcoal-stripped fetal bovine serum, Harrill Lab (AID 2283984)
Summary of the method: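 Caspase-3/7 activity (CellEvent Green) read by high-content imaging 6 h after dosing, eight concentrations. Cells: MCF-7, phenol red-free DMEM with 10% charcoal-stripped serum. Curves fit both directions against DMSO.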

[15] = CCTE_Harrill_HTTr_Apoptosis_PRF_DMEM_12hr: (Pilot) CCTE's 12-hour Apoptosis Assessment for the High-Throughput Transcriptomics (HTTr) Platform, in MCF-7 cells cultured in phenol red-free DMEM + 10% charcoal-stripped fetal bovine serum, Harrill Lab (AID 2283985)
Summary of the method: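 Caspase-3/7 activity by CellEvent Green high content imaging after 12 h compound exposure (eight concentrations) in MCF-7 grown in phenol red-free DMEM plus 10% charcoal-stripped serum; DMSO as baseline.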

[16] = CCTE_Harrill_HTTr_Apoptosis_PRF_DMEM_24hr: (Pilot) CCTE's 24-hour Apoptosis Assessment for the High-Throughput Transcriptomics (HTTr) Platform, in MCF-7 cells cultured in phenol red-free DMEM + 10% charcoal-stripped fetal bovine serum, Harrill Lab (AID 2283986)
Summary of the method: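 Eight concentrations tested for 24 h on MCF-7 grown in charcoal-stripped serum, phenol red-free DMEM. High content imaging of CellEvent Caspase 3/7 Green signal gives apoptosis read-out, fitted both ways relative to DMSO.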

[17] = biological target: Nucleoli Translocation, AR (gene 367) (UniProt P10275); test: UPITT_HCI_U2OS_AR_TIF2_Nucleoli_Antagonist: University of Pittsburgh U2OS Androgen Receptor-Transcriptional Intermediary Factor 2 (AR-TIF2) Antagonism High Content Imaging Assay for Nucleoli Translocation (AID 2283997; active means hit-call score of the fitted dose curve at least 0.9, where 1 is the maximum)
Chain of Nucleoli Translocation, AR (gene 367) (P10275 whole entry, looked up): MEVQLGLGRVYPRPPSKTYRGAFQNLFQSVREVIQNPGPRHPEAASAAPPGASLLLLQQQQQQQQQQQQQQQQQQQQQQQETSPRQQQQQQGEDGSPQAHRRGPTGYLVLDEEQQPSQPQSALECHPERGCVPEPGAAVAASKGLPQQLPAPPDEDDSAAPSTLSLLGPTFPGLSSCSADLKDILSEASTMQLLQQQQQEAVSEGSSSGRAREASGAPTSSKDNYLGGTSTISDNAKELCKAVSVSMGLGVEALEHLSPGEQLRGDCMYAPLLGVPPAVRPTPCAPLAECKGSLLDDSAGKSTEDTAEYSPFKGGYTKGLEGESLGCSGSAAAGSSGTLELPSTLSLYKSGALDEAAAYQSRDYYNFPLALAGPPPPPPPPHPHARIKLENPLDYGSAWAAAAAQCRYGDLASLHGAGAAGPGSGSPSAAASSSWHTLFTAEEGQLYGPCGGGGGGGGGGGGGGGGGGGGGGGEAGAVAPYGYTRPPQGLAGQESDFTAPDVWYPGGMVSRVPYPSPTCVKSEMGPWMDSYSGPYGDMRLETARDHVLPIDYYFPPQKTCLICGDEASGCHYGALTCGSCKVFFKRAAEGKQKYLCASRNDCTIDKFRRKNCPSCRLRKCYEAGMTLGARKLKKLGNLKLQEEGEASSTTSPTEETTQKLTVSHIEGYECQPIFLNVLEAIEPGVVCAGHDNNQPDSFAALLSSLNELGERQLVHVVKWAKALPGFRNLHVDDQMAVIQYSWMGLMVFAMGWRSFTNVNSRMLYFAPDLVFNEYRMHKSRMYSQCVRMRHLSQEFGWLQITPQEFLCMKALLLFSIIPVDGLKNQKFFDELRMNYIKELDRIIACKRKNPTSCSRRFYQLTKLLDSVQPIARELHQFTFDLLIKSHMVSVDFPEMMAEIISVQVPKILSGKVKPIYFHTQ
Summary of the method: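 An antagonist-mode imaging screen: engineered U2OS (AR-RFP, TIF2-GFP) exposed to 20 uM compound, 0.2% DMSO. Activity reflects nucleolar red fluorescence change relative to DHT baseline.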

[18] = biological target: Ratio of Nucleoli Translocation and Cytoplasm, AR (gene 367) (UniProt P10275); test: UPITT_HCI_U2OS_AR_TIF2_Nucleoli_Cytoplasm_Ratio_Antagonist: University of Pittsburgh U2OS Androgen Receptor-Transcriptional Intermediary Factor 2 (AR-TIF2) Antagonism High Content Imaging Assay for Ratio of Nucleoli Translocation and Cytoplasm (AID 2283999; active means hit-call score of the fitted dose curve at least 0.9, where 1 is the maximum;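 further: antagonists lower the DHT-driven ratio of nucleolar to cytoplasmic red signal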)
Chain of Ratio of Nucleoli Translocation and Cytoplasm, AR (gene 367) (P10275 whole entry, looked up): as above
Summary of the method: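 High-content imaging of red fluorescence ratio, nucleoli versus cytoplasm, in U2OS expressing AR-RFP and TIF2-GFP, fitted relative to DHT. Compounds tested once at 20 uM final, then 0.195 to 50 uM final in serial dilution.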

[19] = biological target: Ratio of Nucleoli Translocation and Cytoplasm, AR (gene 367) (UniProt P10275); test: UPITT_HCI_U2OS_AR_TIF2_Nucleoli_Cytoplasm_Ratio_Agonist: University of Pittsburgh U2OS Androgen Receptor-Transcriptional Intermediary Factor 2 (AR-TIF2) Agonism High Content Imaging Assay for Ratio of Nucleoli Translocation and Cytoplasm (AID 2284000; active means hit-call score of the fitted dose curve at least 0.9, where 1 is the maximum;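 further: hits raise the red nucleolar to cytoplasm ratio above vehicle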)
Summary of the method: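 Primary screen at 20 uM final (0.2% DMSO), then triplicate confirmation and dose-response from 0.195 to 50 uM final (0.5% DMSO). Cells: U2OS with AR-RFP and TIF2-GFP. Endpoint is the nucleoli/cytoplasm red-fluorescence ratio, gain-of-signal vs DMSO.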

Measured: AC50

O=C1C2CC=CCC2C(=O)N1SC(Cl)(Cl)Cl (centres undefined)
active: DIO1 (gene 1733) 53.8 µM | [1] 59.9 µM
inactive: [2] | [3] | [4] | [5] | [6]

CCCN(CC)CC1COC2(CCC(C(C)(C)C)CC2)O1 (centres undefined)
inactive: [7] | [8] | [4] | [5] | [6] | [9] | [10]

CCOC(=O)C(C)OC(=O)c1cc(Oc2ccc(C(F)(F)F)cc2Cl)ccc1[N+](=O)[O-] (centres undefined)
active: [7] 5.49 µM | [8] 5.46 µM
inactive: [11] | [12] | [13] | [14] | [15] | [16] | [4] | [5] | [9] | [10]

CCN(CC)C(=O)C(C)Oc1cccc2ccccc12 (centres undefined)
inactive: [1] | [4] | [5]
active: [3] 50 µM

CCOc1nc(F)cc2nc(S(=O)(=O)Nc3c(Cl)cccc3Cl)nn12
active: DIO1 (gene 1733) 38.8 µM
inactive: [7] | [8] | [4] | [5] | [9] | [10]

CC1(C)CCC(=Cc2ccc(Cl)cc2)C1(O)Cn1cncn1 (centres undefined)
inactive: [18] | [7] | [8] | [4] | [5] | [9] | [10]
active: [17] 2.9 µM | [19] 15.9 µM

CCOP(=S)(OCC)Oc1nc(Cl)n(C(C)C)n1
active: [1] 29.3 µM
inactive: [2] | [3] | [4] | [5] | [6]

CC(C)N1C(=O)N(c2ccccc2)CSC1=NC(C)(C)C
inactive: [17] | [18] | [19] | [1] | [2] | [4] | [5] | [6] | [10]
active: [7] 5.21 µM | [8] 5.27 µM | [9] 4.94 µM

CC1(C)C(C=C(Cl)Cl)C1C(=O)OC(C#N)c1cccc(Oc2ccccc2)c1 (centres undefined)
inactive: [11] | [12] | [13] | [14] | [15] | [16] | [1] | [2] | [3] | [7] | [8] | [4] | [5] | [6] | [9] | [10]

CCCCC(O)(Cn1cncn1)c1ccc(Cl)cc1Cl (centres undefined)
active: [17] 62.7 µM | [19] 77.3 µM | [1] 41 µM | [3] 10.1 µM
inactive: [18] | [2] | [7] | [8] | [4] | [5] | [6] | [9] | [10]

Cc1c(COC(=O)[C@@H]2[C@H](/C=C(\Cl)C(F)(F)F)C2(C)C)cccc1-c1ccccc1
inactive: [11] | [12] | [13] | [14] | [15] | [16] | [1] | [2] | [3] | [7] | [8] | [4] | [5] | [6] | [9]
active: [10] 1.47 µM
